Most compounds without a hit are left out; they make up all but 1.3% or so of the library.
BCLXL inh: blocks human Bcl-xL binding to Bim BH3 peptide | Q07817 | GST-Bcl-xL / FITC-Bim BH3 peptide fluorescence polarization | inhibition, % at 10.9 µM | 0.7% of 320,000 active | AID 2129;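 active = inhibition above the mean of all tested compounds plus 3 SD, cutoff set per campaign, cut at about 30% in these data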;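 also: inhibitors lower millipolarization by displacing the labeled peptide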
GLD-1 TGE inh: GLD-1-TGE RNA interaction inhibition (C. elegans); Q17339; purified GLD-1 + fluorescein TGE RNA, fluorescence polarization; inhibition, % at 5.96 µM; 0.44% of 320,000 active; AID 2280;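 active = percent inhibition above a per-plate cutoff, the plate mean of test compounds plus 3 SD, cut at about 30% in these data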
Target sequence (Q17339 whole entry, looked up): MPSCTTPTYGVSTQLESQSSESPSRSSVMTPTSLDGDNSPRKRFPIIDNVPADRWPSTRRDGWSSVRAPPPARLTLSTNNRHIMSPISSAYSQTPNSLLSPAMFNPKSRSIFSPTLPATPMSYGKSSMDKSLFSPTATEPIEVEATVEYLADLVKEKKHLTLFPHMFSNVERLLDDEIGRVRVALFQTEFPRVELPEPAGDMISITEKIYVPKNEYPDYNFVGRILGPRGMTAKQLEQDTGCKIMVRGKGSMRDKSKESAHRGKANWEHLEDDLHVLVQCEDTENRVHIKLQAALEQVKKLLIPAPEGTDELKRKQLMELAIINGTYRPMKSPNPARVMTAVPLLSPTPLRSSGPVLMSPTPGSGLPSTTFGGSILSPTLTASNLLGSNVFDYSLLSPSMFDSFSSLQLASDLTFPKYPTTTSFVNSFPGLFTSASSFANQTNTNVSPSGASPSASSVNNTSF
eLon inh: inhibitors of E. coli Lon protease; purified E. coli Lon protease, fluorescence polarization; P0A9M0; 0.42% of 360,000 active; inhibition, % at 7.94 µM; in the data active = inhibition above about 13%, passing the limit was not always enough
MCL1 BIM primary: disrupts human MCL1 binding to BIM-BH3 peptide. Q07820. GST-MCL1 / FITC-Bim-BH3 fluorescence polarization. inhibition, % at 10.9 µM. 0.68% of 320,000 active;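 active = inhibition above the mean inhibition of all tested compounds plus 3 SD, set per campaign, cut at about 40% in these data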;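 also: higher means more loss of mP so more displacement of Bim peptide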
Keap1 Nrf2 FP: Keap1-Nrf2 (human) interaction inhibition; Q14145; Keap1 Kelch-Nrf2 peptide fluorescence polarization, 1536-well; inhibition, % at 9.4 µM; 0.15% of 340,000 active; AID 504523; in the data active = inhibition above about 12%;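 also: human Keap1 Kelch domain with fluorescein labeled Nrf2 9mer peptide probe; higher means more block of Keap1 binding to Nrf2 peptide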
C-LANA FP: KSHV C-LANA DNA binding inhibition | MBP-C-LANA/FAM-LBS DNA binding, fluorescence polarization | inhibition, % at 9 µM | AID 504423 | 0.078% of 340,000 active;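 active = highest replicate inhibition at or above 60% at 9 µM, even if other replicates fall short; inactive = all replicates below 60% inhibition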
Bcl-xL conf: counter-screen for MCL1 inhibitors: confirmation of human Bcl-xL inhibitors | shares compounds with MCL1 BIM primary | GST-Bcl-xL / FITC-Bim BH3 peptide FP binding | inhibition, % at 10.9 µM | 54% of 1,700 active | AID 2166;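 active = inhibition above a cutoff equal to the mean inhibition of all tested compounds plus 3 SD, cut at about 30% in these data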
MCL1 inh confirm: confirmation of human MCL1 and BIM-BH3 interaction inhibitors. inhibition, % at 10.9 µM. shares compounds with MCL1 BIM primary. GST-MCL1 / FITC-Bim-BH3 fluorescence polarization. 61% of 1,700 active;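 active = inhibition above the average of all tested compounds plus 3 SD, cut at about 40% in these data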
A number is an active result; n = inactive; x = not tested or not shown; + = active, no number.

SMILES | BCLXL inh | GLD-1 TGE inh | eLon inh | MCL1 BIM primary | Keap1 Nrf2 FP | C-LANA FP | Bcl-xL conf | MCL1 inh confirm
Oc1cccc(C=NCc2ccccc2)c1O | n | n | n | 64 | n | n | 32 | 65
CCN(CC)C(=O)CN1C(=O)NC2(CCc3ccccc3C2)C1=O (stereo unspecified) | n | n | n | n | n | n | x | x
COc1cccc(=O)c2c(C)n(CC(=O)c3ccccc3)c(C)c12 | n | n | n | 47 | n | n | n | n
Cc1ccc([C@H]2C[C@H](n3cc(-c4ccc(F)cc4)nn3)[C@@H](O)CN2CC2CCCCC2)cc1 | x | x | n | x | x | x | x | x
C/C(=N\Nc1ncnc2sc(C)c(C)c12)c1ccccn1 | 101 | n | n | 101 | n | n | + | +
CC1(C)N=C(N)NC(=NCCCOc2ccc([N+](=O)[O-])cc2)N1 | x | x | n | x | x | x | x | x
O=C(CSc1ccccn1)Nc1ccc2c(c1)C(=O)c1ccccc1C2=O | n | n | n | 55 | n | n | n | 60
COc1ccc(CCNc2c(C=O)c(=O)[nH]c3ccccc23)cc1OC | n | n | n | n | n | n | x | x
Cc1c(Br)c(=O)oc2c(Br)c(O)c(O)cc12 | n | n | n | 68.0 | n | n | 35.7 | 83.9
Cc1ccc(S(=O)(=O)CCC(=O)OCC(=O)Nc2cc(C)on2)cc1 | + | 183 | n | + | n | n | n | n
COc1cc2c(cc1OC)C(c1ccc(Br)cc1)NC(=O)C2 (stereo unspecified) | x | x | n | x | n | n | x | x
O=C1/C(=C/c2ccco2)SC(=S)N1C1CCS(=O)(=O)C1 (stereo unspecified) | n | n | n | 67.3 | n | n | n | n
c1coc(CNc2c3c(nc4ccccc24)CCC3)c1 | 65.0 | n | n | 62.1 | n | n | n | n
CC(=O)c1sc2nc(-c3cccs3)cc(C(F)(F)F)c2c1N | 63.0 | n | n | 68.5 | n | n | 73.7 | 83.3
CC(=O)c1ccc2c(c1)C1C=CCC1C(c1ccc(S(=O)(=O)N3CCOCC3)cc1)N2 (stereo unspecified) | n | n | n | n | n | n | x | x
COc1ccc(NC(=O)/C=C/c2ccc(Br)o2)cn1 | n | n | n | n | n | n | x | x
CC(=O)N1CCc2[nH]c3ccc(C)cc3c2C1 | n | n | n | n | n | n | x | x
Cc1ccc[n+](-c2[nH]c(=O)sc2/C=N/NC(=O)c2ccccc2[O-])c1 | 44 | 31 | n | 75 | n | n | 39 | 56
C[C@@H](CO)NC(=O)c1[nH]cnc1C(=O)Nc1cccc(Cl)c1 | x | x | n | x | x | x | x | x
COc1ccc(CN2CCC3CC2c2cc(Cl)ccc23)cc1 (stereo unspecified) | x | x | n | x | n | n | x | x
O=C(CSc1ccc(-c2ccco2)nn1)c1ccccc1 | n | n | n | 42 | n | n | n | n
CC(C)(C)OC(=O)N1CCCN(C(c2ccnc3ccccc23)c2nnnn2-c2ccc3c(c2)OCCO3)CC1 (stereo unspecified) | x | x | n | x | x | x | x | x
C[C@H](CO)N1C[C@H](C)[C@H](CN(C)S(=O)(=O)c2ccc(-n3cccn3)cc2)OCc2cnnn2CCCC1=O | x | x | n | x | x | x | x | x
CCCc1cc(=O)oc2c(CN3CCCC3)c(O)ccc12 | n | n | n | n | n | n | x | x
O=C(Cc1cccs1)Nc1nnc(Cc2ccccc2)s1 | n | n | n | 54 | n | n | n | 44
SMILES | BCLXL inh | GLD-1 TGE inh | eLon inh | MCL1 BIM primary | Keap1 Nrf2 FP | C-LANA FP | Bcl-xL conf | MCL1 inh confirm
CC(Cc1ccccc1)N1C(=O)c2cccc([N+](=O)[O-])c2C1=O (stereo unspecified) | 146 | 180 | n | 169 | n | n | n | n
CC1=C(C(=O)Nc2ccccc2)C(c2ccco2)n2ncnc2N1 (stereo unspecified) | n | n | n | n | n | n | x | x
Cc1nc2sccn2c(=O)c1S(=O)(=O)NC(C)c1ccccc1 (stereo unspecified) | n | n | n | n | n | n | x | x
Cc1ccccc1C1C(C#N)=C2N=C(N)c3c(sc4c3CCCCC4)N2C2=C1C(=O)CCC2 (stereo unspecified) | 61.4 | 48.7 | n | 66.9 | n | n | 53.5 | 68.1
O=C(NCCc1ccc(Cl)cc1)c1cccc(S(=O)(=O)N2CCCC2)c1 | x | x | n | x | x | x | x | x
NC1=C(O)C(=O)C(c2ccccc2)O1 (stereo unspecified) | n | n | n | n | n | n | x | x
Cc1ccc(N(CC(=O)NCc2ccco2)C(=O)CNS(=O)(=O)c2ccccc2)c(C)c1 | n | n | n | 42 | n | n | n | n
O=C1NC(=O)[C@@H]2C3c4ccccc4C=CN3[C@H](C(=O)c3cccs3)[C@H]12 (stereo partly specified) | 122.6 | 101.5 | x | 124.3 | x | x | 61.2 | 87.3
CN(C)C=Nc1c(Br)cc(Br)c2nonc12 | 92 | n | n | 69 | n | n | 90 | 115
Fc1cccc(Cc2c(C3CCCCC3)nc3ccc(Cl)cn23)c1 | x | x | n | x | x | x | x | x
Cc1cc2ccccc2n1CCNC(=O)Cc1ccccc1 | n | n | n | n | n | n | x | x
COc1ccc(N/C(=C(/C(Cl)=C(Cl)Cl)[N+](=O)[O-])n2nnc3ccccc32)cc1OC | 97.0 | 37.2 | x | 104.2 | x | x | n | n
COc1ccccc1CNC(=O)/C=C/c1ccc(Br)o1 | n | n | n | 42 | n | n | n | n
CCOC(=O)N1CCN(C(=O)CSc2ccc3nnc(-c4ccccn4)n3n2)CC1 | n | n | n | n | n | n | x | x
CCOC(=O)NC(=O)/C(C#N)=C\Nc1ccc(Cl)cc1Cl | n | n | n | n | n | n | x | x
CC1(C)CC(=O)C2=C(C1)OC(N)=C(C#N)C21CCN(Cc2ccccc2)CC1 | 74 | n | n | 73 | n | n | 63 | 70
O=C1OCCC1Sc1nc2ccccc2c(=O)n1-c1ccc(F)cc1 (stereo unspecified) | n | n | n | n | n | n | x | x
Cc1ccccc1N1CCN(C2=NC(=O)/C(=C\c3cccs3)S2)CC1 | n | n | n | 46.0 | n | n | n | n
Cc1ccc[n+](-c2[nH]c(=O)sc2/C=N/N=C(\[O-])c2cccnc2)c1 | n | n | n | n | n | n | x | x
COc1ccccc1-c1nc(-c2ccccc2)[nH]c(=O)c1C#N | n | n | n | n | n | n | x | x
Cc1ccc(NC(=O)CN(C)C(=O)c2cccc(-n3cccc3)c2)cc1 | x | x | n | x | n | n | x | x
c1coc(-c2nc3ccccc3nc2-c2ccco2)c1 | 34 | n | n | 60 | n | n | 34 | 42
CCN(C(=O)CSc1nnc(SC)s1)c1c(N)n(Cc2ccccc2)c(=O)[nH]c1=O | 84 | 59 | n | 93 | n | n | n | n
